SMILES strings stand for the structures. A number with no mark means an inactive call. Active and inactive are the calls of the source.

Our source for the z-score values is PubChem BioAssay.

The test is described as follows: plasmodial surface anion channel blockers, osmotic lysis – cell-based, P. falciparum Indochina, OD700, 1 h, primary screen (AID 1154). Particulars: P. falciparum Indochina infected RBC osmotic lysis, higher = more signal, called active from +8 up or from −8 down.
`C=C(C)c1cc2c(c(CCCCCC)n1)[Si](C(C)C)(C(C)C)OC2`: the z-score is 1.18.
Under `COc1ccc(NC(=O)O[C@H]2[C@H](OC(=O)Nc3ccccc3)[C@H](OC(=O)Nc3ccccc3)[C@@H](OC)O[C@@H]2CO)cc1` stands 8.18 (active); under `CCCCC(O)C1C=CC2C(=O)N(c3ccccc3)C(=O)C2N1Nc1ccc(C(C)C)cc1` (stereo not drawn), 2.81; under `[N-]=[N+]=NCc1ccccc1C[C@@]1(C(=O)N2CCOCC2)N=C(c2ccc(OCCCO)cc2)O[C@@H]1c1ccccc1`, 27 (active).
Under `CC(c1ccccc1)C(O)C1C=CC2C(=O)N(c3ccccc3)C(=O)C2N1Nc1ccc([N+](=O)[O-])cc1` (stereo not drawn) stands 20.8 (active).
Next, `COc1ccc(CN(C2=CC[C@@]3(C(N)=O)C(=O)C(Cl)=C(Cl)C(=O)[C@@]3(C#N)C2)S(=O)(=O)c2ccc(Br)cc2)cc1`: 5.11; `COC(=O)CCCCCCC(=O)Nc1ccc(NC(=O)CCCC[P+](c2ccccc2)(c2ccccc2)c2ccccc2)cc1`: 25.6 (active).
`CC(C)N1C(=O)C[C@@](C(=O)NCCCN(C)C)(c2ccc([N+](=O)[O-])cc2)[C@H]1c1ccc(CO)cc1`: the z-score was 3.55.
Next, `CCOC(=O)C1=CC[C@@H](c2ccc(OCc3ccccc3)c(OC)c2)N(S(=O)(=O)c2ccc(C)cc2)[C@H]1c1ccc(SC)cc1`: 0.658; `COC(=O)c1c2oc(c1C(=O)OC)C(=O)N(C)Cc1cn(nn1)C[C@H](Cc1ccccc1)NC(=O)N[C@H](CO)CC2`: 0.965.
Turning to `O=C1OCC=C[C@H]2OC34C=CCN(Cn5nnc6ccccc65)C(=O)[C@H]3N(CCCO)C(=O)[C@@H]4[C@@H]12` (stereo partly drawn), the z-score is 0.243.
`C[C@@H]1ON(c2ccc(C(=O)OC(C)(C)C)cc2)[C@H](c2ccc(O)cc2)[C@H]1C(=O)N1C(=O)OC[C@H]1Cc1ccccc1`: the z-score is 3.71.
Next, `COCCOC(=O)N1C(=O)[C@@]2(c3cc(C#CC4=CCCCC4)ccc31)[C@H](C(N)=O)[C@H]1C(=O)O[C@H](c3ccccc3)[C@H](c3ccccc3)N1[C@@H]2c1ccccc1OCCO`: 3.63.
Next, `COC(=O)[C@@]1(Cc2ccc(OC)cc2)[C@@H]2C(=CC(=O)[C@H]2CC(=O)C(=O)N(C)C)CN1C(=O)c1ccccc1`: 2.07; `C=CC1c2cc(O)c(OC)cc2CCN1Cc1cc2c(cc1Br)OCO2` (stereo not drawn): 15.1 (active).
Next, `C=CCC(OC(C)=O)[C@@H]1[C@@H](N(Cc2cc3ccccc3o2)C(=O)c2ccc(C)cc2)c2cc(OCCCO)ccc2N1C(=O)Cc1ccc(OC)cc1` (stereo partly drawn): 1.19; `COc1cc(OC)c(C(O)C2C=CC3C(=O)N(c4ccccc4)C(=O)C3N2Nc2ccccc2)cc1Br` (stereo not drawn): 20.2 (active); `Cc1ccc(S[C@]2(C(=O)NCC(F)(F)F)CC(=O)N(Cc3ccccc3)[C@@H]2c2ccc(CO)cc2I)cc1`: 4.23.
For the molecule `COC(=O)c1ccc([C@H](NC(=O)c2ccco2)[C@]2(C)C[C@H]2C2CCCCC2)cc1`, the z-score is 16.4 (active).
In the case of `NC(N)=NCCCn1cc(CNC(=O)[C@@H](N)Cc2ccccc2)nn1`, the z-score was -0.174.
On to `COC(=O)c1nc2oc1CC[C@@H](CO)NC(=O)N(C)Cc1cnnn1C[C@H](Cc1ccccc1)NC2=O`, for which the z-score is 1.23.
Under `COCCOC(=O)N1C(=O)[C@@]2(c3cc(C#CC4=CCCCC4)ccc31)[C@H](c1ccc(OCCO)cc1)N1[C@H](c3ccccc3)[C@H](c3ccccc3)OC(=O)[C@H]1[C@@H]2C(=O)N1CCN(c2ncccn2)CC1` stands 3.35; under `CC(C)(C)OC(=O)CC[C@]1(C(=O)NCC(O)CO)N=C(c2ccc(OCCCO)cc2)O[C@H]1c1ccccc1` (stereo partly drawn), 19.9 (active).
Next, `O=C1O[C@H](c2ccccc2)[C@H](c2ccccc2)N2[C@H]1[C@@H](C(=O)Nc1nc3ccccc3s1)[C@]1(C(=O)Nc3ccccc31)[C@H]2c1ccc(OCCO)cc1`: 3.55; `C=CC[C@]1(C(=O)NCCN2CCOCC2)N=C(c2ccc(OCCCO)cc2)O[C@H]1c1ccccc1CN=[N+]=[N-]`: 18.6 (active).
Next, `COCCCNC(=O)[C@@]1(Cc2ccccc2CN=[N+]=[N-])N=C(c2ccc(OCCCO)cc2)O[C@H]1c1ccccc1`: 17.1 (active); `CN(C)C(=O)[C@@]1(CCS(=O)(=O)c2ccccc2)N=C(c2ccc(OCCCO)cc2)O[C@H]1c1ccccc1`: 28.3 (active); `CCOC(=O)C1CCCCN1` (stereo not drawn): -0.536.
